In the library only some 22% were active in any assay of this set; here they are far more common.
CYP2C9 act = human CYP2C9 activators, primary screen, biochemical, luminescence. Cytochrome P450 2C9 (Homo sapiens), P11712. 96,000 compounds, 1.4% hits. activation factor at 5 µM. recombinant CYP2C9, luciferin-H conversion; stronger effect = higher value; factor 1 = untreated enzyme, 0 = blocked;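 active = activation factor of 2 or more for CYP2C9 at a 5 µM dose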;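 note: 0 = sulfaphenazole-blocked wells and 1 = vehicle-only wells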
Measles CPE = compounds protecting cells from measles virus cytopathic effect, primary screen, measles RdRp inhibitor project, single point, MLSMR library, absorbance | Measles virus-infected cells, CPE protection | protection (pct of control), % at 4 µM | AID 841, 2007 | 140,000 compounds, 1.5% hits; in the data active = protection mostly above about 24%, no sharp cut-off; inactive = mostly below about 26%
CYP2C19 inh = blockers of cytochrome P450 2C19 activity – biochemical, luminescence, ADME assay, primary screen; CYP2C19 Supersomes, luciferin-H EGE luminescence, 30 min; 96,000 compounds, 21% hits; P33261; AID 778, 2007; inhibition, % at 5 µM;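 active = CYP2C19 inhibition above a set limit at 5 µM in the primary screen, cut at about 50% in these data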;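 note: plate controls were negative control wells for no effect and 2.5 mM tranylcypromine positive control for full effect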
Target sequence (P33261 whole entry, looked up): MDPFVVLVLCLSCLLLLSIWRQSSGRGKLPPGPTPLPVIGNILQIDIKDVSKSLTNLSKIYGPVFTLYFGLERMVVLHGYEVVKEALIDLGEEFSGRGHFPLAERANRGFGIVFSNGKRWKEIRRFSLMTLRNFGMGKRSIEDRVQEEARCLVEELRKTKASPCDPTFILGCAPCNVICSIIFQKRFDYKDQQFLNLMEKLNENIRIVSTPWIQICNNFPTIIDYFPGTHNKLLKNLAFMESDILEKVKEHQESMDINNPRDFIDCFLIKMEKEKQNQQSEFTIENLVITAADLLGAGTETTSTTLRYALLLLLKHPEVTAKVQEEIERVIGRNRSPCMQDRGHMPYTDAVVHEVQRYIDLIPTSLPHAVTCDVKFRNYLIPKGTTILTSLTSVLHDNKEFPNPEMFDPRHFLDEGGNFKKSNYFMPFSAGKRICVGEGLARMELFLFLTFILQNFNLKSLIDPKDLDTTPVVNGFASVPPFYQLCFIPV
CYP2C9 inh = blockers of cytochrome P450 2C9 activity – biochemical, luminescence, ADME assay, primary screen; CYP2C9 Supersomes, luciferin-H conversion; AID 777, 2007; 96,000 compounds, 20% hits; inhibition, % at 5 µM;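 active = blocking of liver enzyme CYP2C9 beyond about 50% at 5 µM, limit read from the data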
CYP2C19 activ = human CYP2C19 activators, primary screen, biochemical, luminescence; Cytochrome P450 2C19 (Homo sapiens), P33261; recombinant CYP2C19, luciferin-H EGE luminescence; stronger effect = higher value; 0 = fully inhibited enzyme, 1 = untreated enzyme; activation factor at 5 µM; 96,000 tested, under 10 active; AID 1025, 2008;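 active = activation factor of at least 2 at 5 µM in the primary screen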;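 note: 0 = wells with 2.5 mM tranylcypromine and 1 = vehicle-only wells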
* hit, by the source's call.

Screening COCCn1c(SCCCc2ccccc2)nc2c1c(=O)[nH]c(=O)n2C returned CYP2C9 act 0.4, Measles CPE 5, CYP2C19 inh 43, CYP2C9 inh 59* and CYP2C19 activ 0.6.
`O=C(C1CCN(S(=O)(=O)c2cccc3cccnc23)CC1)N1CCCC1` gave CYP2C9 act 2.6*, Measles CPE 6, CYP2C19 inh 36, CYP2C9 inh -163 and CYP2C19 activ 0.6.
For CCCn1nnc(NC(=O)c2cc(Br)cc(Br)c2OC)n1 the results were CYP2C9 act 0.7, Measles CPE 16, CYP2C19 inh 83*, CYP2C9 inh 27 and CYP2C19 activ 0.2.
Screening CC(C)(C)NC(=O)COC(=O)c1cc(S(=O)(=O)N2CCCCC2)ccc1N1CCOCC1 returned CYP2C9 act 0.2, Measles CPE 3, CYP2C19 inh 66*, CYP2C9 inh 82* and CYP2C19 activ 0.3.
For Cc1noc(C)c1C(=O)N1CCN(CCc2ccccc2)CC1 the results were CYP2C9 act 0.9, Measles CPE 16, CYP2C19 inh 17, CYP2C9 inh 7 and CYP2C19 activ 0.8.
Screening CCCC(=O)Nc1ccc(NC(=O)c2ccccn2)cn1 returned CYP2C9 act 1.2, Measles CPE 18, CYP2C19 inh 18, CYP2C9 inh -21 and CYP2C19 activ 0.8.
Screening c1ccc(OCCSc2nc3ccccc3[nH]2)cc1 returned Measles CPE 5.
For Cc1cccc(-n2cnc(C(=O)N/N=C\c3ccc(Br)cc3)c2)n1 the results were CYP2C9 act 1.2, Measles CPE 21, CYP2C19 inh 14, CYP2C9 inh -24 and CYP2C19 activ 0.9.
Screening COCCNC(=O)c1ccccc1NS(=O)(=O)c1ccc(Br)s1 returned CYP2C9 act 0.1, Measles CPE 14, CYP2C19 inh 72*, CYP2C9 inh 91* and CYP2C19 activ 0.3.
For Cc1ccc(-c2nn3c(C)nnc3s2)cc1NC(=O)CSc1ccc(Cl)cc1 the results were Measles CPE 1.
O=C(NCCCN1CCCC1)c1cccc(N2CCCC2=O)c1 was read as Measles CPE 3.
O=C(COc1ccc(S(=O)(=O)NC2CCCCC2)cc1)Nc1ccc2c(c1)OCCO2 was read as CYP2C9 act 0.2, Measles CPE 16, CYP2C19 inh 44, CYP2C9 inh 80* and CYP2C19 activ 0.6.
FC(F)(F)c1cccc(-n2cccc2/C=N/n2cnnc2)c1 was read as CYP2C9 act 0.8, Measles CPE 11, CYP2C19 inh 44, CYP2C9 inh 20 and CYP2C19 activ 0.6.
CCOC(=O)C(Cc1ccc(NC(=O)/C(=C/c2ccccc2)NC(=O)c2ccccc2)cc1)N1C(=O)c2ccccc2C1=O (configuration not stated) was read as CYP2C9 act 0.1, Measles CPE 8, CYP2C19 inh 52*, CYP2C9 inh 91* and CYP2C19 activ 0.5.
For COc1ccc(S(=O)(=O)N(Cc2cccs2)C2CCCC2)cc1 the results were CYP2C9 act 1, Measles CPE 8, CYP2C19 inh 6, CYP2C9 inh -4 and CYP2C19 activ 0.9.
`C=CCSc1nnc(-c2ccccc2NC(=O)CC)c(=O)[nH]1` gave CYP2C9 act 0.5, Measles CPE 7, CYP2C19 inh -5, CYP2C9 inh 52* and CYP2C19 activ 1.1.
For Cc1ccc(C)c(Cn2nnc3c(=O)[nH]c(C4CCCN(C(=O)C5CCCCC5)C4)nc32)c1 (configuration not stated) the results were CYP2C9 act 0.1, Measles CPE 7, CYP2C19 inh 73*, CYP2C9 inh 89* and CYP2C19 activ 0.3.
Screening C=CCOc1ccc(CNc2nccs2)cc1OC returned Measles CPE 6.
For Cc1cc2n(n1)C(c1ccccc1)Nc1ccccc1-2 (configuration not stated) the results were CYP2C9 act 0.8, Measles CPE 7, CYP2C19 inh 39, CYP2C9 inh 24 and CYP2C19 activ 0.6.
For COc1ccccc1CNC(=O)CN(c1ccc(C)cc1)S(=O)(=O)c1c(C)nn(C)c1C the results were CYP2C9 act 0.2, Measles CPE 4, CYP2C19 inh 70*, CYP2C9 inh 81* and CYP2C19 activ 0.3.
Cc1cc(O)c(-c2n[nH]c3c2C(c2cccc(O)c2)N(Cc2cccnc2)C3=O)cc1Cl (configuration not stated) was read as CYP2C9 act 0.3, Measles CPE 23, CYP2C19 inh 25, CYP2C9 inh 67* and CYP2C19 activ 0.8.
`CCOC(=O)CC(=O)CSc1nc(N)c(C#N)c(-c2ccc(Cl)cc2)c1C#N` gave CYP2C9 act 0.4, Measles CPE 5, CYP2C19 inh 84*, CYP2C9 inh 62* and CYP2C19 activ 0.2.
Cc1cc(C)cc(Oc2ccc(N)cc2)c1 was read as CYP2C9 act 1.8, Measles CPE 8, CYP2C19 inh 82*, CYP2C9 inh -77 and CYP2C19 activ 0.2.
`COc1ccc(N(C)S(=O)(=O)c2cccc(C(=O)OC(C(=O)Nc3cc(C)cc(C)c3)c3ccccc3)c2)cc1` (configuration not stated) gave Measles CPE 22.
For CCc1ccccc1NC(=S)NCc1ccc2c(c1)OCO2 the results were CYP2C9 act 1, Measles CPE 8, CYP2C19 inh 61*, CYP2C9 inh -4 and CYP2C19 activ 0.4.
`CCCNC(=O)CN(C)S(=O)(=O)c1c(C)cc(C)cc1C` gave Measles CPE 3.
`CCCCOc1ccc(C(=O)N2CC(C)OC(C)C2)cc1` (configuration not stated) gave CYP2C9 act 1.3, Measles CPE 4, CYP2C19 inh 6, CYP2C9 inh -31 and CYP2C19 activ 0.9.
For COC(=O)C(CC(C)C)NC(=O)c1ccc(F)cc1 (configuration not stated) the results were CYP2C9 act 1, Measles CPE 16, CYP2C19 inh 15, CYP2C9 inh 3 and CYP2C19 activ 0.8.
For COc1cc(-c2nc3n(n2)C(c2cccc(OC)c2OC)C2=C(CCCC2=O)N3)cc(OC)c1OC (configuration not stated) the results were CYP2C9 act 0.9, Measles CPE 27, CYP2C19 inh 19, CYP2C9 inh 6 and CYP2C19 activ 0.8.
For O=C(c1ccc(NS(=O)(=O)c2ccccc2)cc1)N1CCCC1 the results were CYP2C9 act 0.1, Measles CPE 2, CYP2C19 inh 76*, CYP2C9 inh 93* and CYP2C19 activ 0.2.
C=CCn1c(N)c(C(=O)Nc2cccc(C)c2)c2nc3ccccc3nc21 was read as CYP2C9 act 0.8, Measles CPE 2, CYP2C19 inh -7, CYP2C9 inh 17 and CYP2C19 activ 1.1.
For Cc1cc(C)c2c(c1)NC(=O)C2(O)CC(=O)c1cccs1 (configuration not stated) the results were CYP2C9 act 1.3, Measles CPE 35, CYP2C19 inh 54*, CYP2C9 inh -32 and CYP2C19 activ 0.5.
Screening CCOC(=O)c1c(NC(=O)c2ccoc2C)sc(C)c1C returned CYP2C9 act 1.4, Measles CPE 22, CYP2C19 inh -13, CYP2C9 inh -35 and CYP2C19 activ 1.1.
N#CCC1c2ccccc2CCN1C(=O)Nc1cccc(Cl)c1 (configuration not stated) was read as CYP2C9 act 0.6, Measles CPE 18, CYP2C19 inh 34, CYP2C9 inh 42 and CYP2C19 activ 0.7.
O=C(NCCCc1ccccc1)c1ccccc1O was read as CYP2C9 act 0.1, Measles CPE 2, CYP2C19 inh 97*, CYP2C9 inh 90* and CYP2C19 activ 0.
